Screens: PubChem, National Center for Advancing Translational Sciences (NCATS)
Sampled rows, rich in hits. Any-hit rate of the full collection: about 11%.
VDR inh: vitamin D3 receptor (human) inhibition; Potency, µM, without a hit: max response, negative = inhibition, hits mostly inhibitors; hit rate 0.93% among 400,000; P11473; AID 504847; VDR-SRC2-3 peptide fluorescence polarization, 2 h; also: % is scaled to controls: 0 for no effect and ±100 for the full control effect
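Inhibition of the VDR/SRC2-3 peptide interaction is quantified by fluorescence polarization. Compounds (23 nl, pintool) incubate with the reagents for 2 hours at ambient room temperature.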
BAZ2B inh: inhibitors of human BAZ2B bromodomain. Q9UIF8. AlphaScreen BAZ2B-H3K14Ac peptide displacement. Potency, µM (highest dose often 114 µM), without a hit: top-dose activity change, negative = inhibition, usual class: inhibitors. hit rate 4.4% among 360,000; also: % is scaled to controls: 0 for no effect and ±100 for the full control effect; nearly all actives have a fitted effect of over 60% in size
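Protein-peptide AlphaScreen: BAZ2B 50 nM, b-H3K14Ac 50 nM, 1x PBS pH 7.4 + 0.01% Tween-20. Preincubation 30 min RT; cpd 30 min RT (top 110 uM); beads 20 min RT, light-protected.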
PLK1 PBD block: PLK1 (human) polo-box domain binding inhibition; Plk1 PBD binding of FITC phosphopeptide, fluorescence polarization; P53350; Potency, µM, for inactives: max response, negative = inhibition, actives largely listed as inhibitors; AID 720504; hit rate 2.8% among 360,000; also: series mostly up to about 57 µM; % is scaled to controls: 0 for no effect and ±100 for the full control effect; nearly all actives have a fitted effect of over 65% in size
G9a inh: G9a (human) methyltransferase inhibition | G9a H3K9 monomethylation, AlphaScreen, 2 h | Potency, µM (series often up to 102 µM), for inactives: at the top dose activity, negative = inhibition, most hits filed as inhibitors | hit rate 8.8% among 350,000; also: % is scaled to controls: 0 for no effect and ±100 for the full control effect; nearly all actives have a fitted effect of over 75% in size
Target sequence (Q96KQ7 913-1193 limits assumed): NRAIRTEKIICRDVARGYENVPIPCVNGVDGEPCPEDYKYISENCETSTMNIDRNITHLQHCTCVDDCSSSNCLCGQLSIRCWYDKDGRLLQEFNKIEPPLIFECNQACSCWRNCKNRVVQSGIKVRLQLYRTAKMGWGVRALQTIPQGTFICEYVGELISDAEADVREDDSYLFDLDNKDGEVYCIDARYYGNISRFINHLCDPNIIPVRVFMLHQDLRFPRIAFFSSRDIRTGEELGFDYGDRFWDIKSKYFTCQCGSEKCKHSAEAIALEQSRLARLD
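G9a (20 nM) was preincubated 15 min with compound, then reacted 2 h at room temperature with 500 nM biotin-H3K9 peptide and 20 µM SAM. Monomethyl-H3K9 detected by AlphaScreen using anti-H3K9me1 antibody.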
JMJD2A Tudor: JMJD2A Tudor domain (human) inhibition; O75164; AlphaScreen JMJD2A-Tudor / H3K4me3 peptide binding; Potency, µM (series often up to 114 µM), for inactives: at the top dose activity change, negative = inhibition, actives largely listed as inhibitors; hit rate 4.4% among 390,000; also: % is scaled to controls: 0 for no effect and ±100 for the full control effect; nearly all actives have a fitted effect of over 50% in size
HP1b binding inh: HP1-beta chromodomain-methylated histone interaction inhibition; P83916; AlphaScreen HP1-beta / biotin-H3K9me3 peptide binding; Potency, µM (doses to about 114 µM), without a hit: top-dose activity change, negative = inhibition, most hits filed as inhibitors; hit rate 0.56% among 390,000; also: nearly all actives have a fitted effect of over 70% in size
Target sequence (P83916 whole entry, looked up): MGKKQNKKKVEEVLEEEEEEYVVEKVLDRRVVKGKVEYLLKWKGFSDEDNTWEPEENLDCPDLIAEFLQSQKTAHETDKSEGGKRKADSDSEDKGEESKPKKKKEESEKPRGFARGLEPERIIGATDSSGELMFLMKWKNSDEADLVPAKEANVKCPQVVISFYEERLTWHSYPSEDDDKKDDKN
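HP1-beta protein (50 nM final) preincubated 30 min at room temperature with biotinylated H3(1-18)K9me3 peptide (50 nM) in PBS pH 7.4, 0.01% Tween-20, then compound added for 30 min. AlphaScreen streptavidin donor/nickel chelate acceptor beads (10 ug/mL final), 30 min dark, luminescence read.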
An asterisk follows results filed as active; ? = inconclusive; / = no result shown; ! = repeats disagree; [ ] = another dose, or the depositor's remark. Calls follow the shape of the dose curve; as a rule, active = well fitted curve in the direction sought with a large enough effect; inconclusive = small, poorly fitted or top-dose-only effect, or another doubt; inactive = no such curve, though single readings can be large; an effect the other way counts as inactive or inconclusive. Potency is read from the fitted curve at half-maximal effect.

SMILES | VDR inh | BAZ2B inh | PLK1 PBD block | G9a inh | JMJD2A Tudor | HP1b binding inh
COc1ccc(CCNC(=O)CSc2ccc(-c3ccco3)nn2)cc1OC | -4% | 4% | 3% | 45µM* | -8% | 52%
Cc1ccc(S(=O)(=O)Nc2ccc(O)c(Sc3ncn[nH]3)c2)cc1 | 3% | -16% | -7% | ? | -19% | -4%
O=C(NCCc1ccccc1)c1cnc2n(c1=O)CCS2 | -16% | / | -14% | -43% | -12% | 6%
CC1CN(C(=S)NC(=O)c2ccco2)CC(C)O1 (stereo not given) | -3% | 5% | -3% | ? | ? | 22%
Brc1ccc(-c2nc3ccccc3s2)s1 | 4% | 20% | -11% | 47%[59 µM] | 41% | 161%
COc1ccccc1CCC(=O)Nc1ccc2c(c1)c(=O)n(C)n2-c1cccs1 | / | / | -2% | / | / | /
Cc1ccnc(NS(=O)(=O)c2ccc(NC(=O)Cc3ccc(F)cc3)cc2)n1 | -13% | 0% | -4% | ? | -18% | 41%
CCc1ccc2occ(CC(=O)Nc3sc4c(c3C(=O)NCCOC)CCCC4)c2c1 | 7% | -3% | / | 7%[59 µM] | -34% | 31%
COc1ccccc1/C=C(/C(=O)OCC(=O)Nc1ccccc1C)c1ccccc1 | -1% | -5% | 5% | ? | -18% | 29%
COC(=O)c1ccccc1CSc1nsc(/C=C/N(C)C)c1C#N | ? | 45µM* | 9.5µM* | 0%[2.33 µM] | 50µM* | ?
CC(C)OCc1cc(CN2CCN(c3ccccc3)CC2)c(O)c2ncccc12 | 6% | 8.9µM* | / | -10%[59 µM] | 25µM* | 21%
CCN1CCN(c2ccc(S(=O)(=O)N3CCCCC3)cc2NC(=O)c2ccc([N+](=O)[O-])o2)CC1 | -11% | -32% | -15% | 35µM* | ? | ?
COc1cccc(CN2CCN(Cc3cccc(Oc4ccccc4)c3)CC2)c1OC | 11% | 18µM* | -10% | 4µM* | 7.1µM* | ?
COc1ccc(/C=c2\sc3nc(-c4ccccc4)c(-c4ccccc4)n3c2=O)cc1OC | -6% | ? | -27% | 35µM* | -34%[11.4 µM] | 13%
CC(C)C[C@@H]1NC(=O)[C@H](Cc2ccc(O)cc2)NC(=O)c2cc([N+](=O)[O-])cc(I)c2NCCC[C@@H](C(N)=O)NC1=O | 10% | ? | -13% | 71µM* | -19% | 22%
CN1c2ccccc2C(C)(C)C12CCCC(=O)N2 (stereo not given) | 20% | 50µM* | -13% | 8.9µM* | ? | 45%
CN(C)S(=O)(=O)c1ccc(/C(O)=C2/C(=O)C(=O)N(CCN3CCCCC3)C2c2cccnc2)cc1 (stereo not given) | -8% | / | -8% | / | -6%[11.4 µM] | 47%
COc1ccccc1NS(=O)(=O)c1ccc2oc(SC)nc2c1 | 16% | -14% | 0% | 5% | 1% | 34%
O=C1/C(=C/c2ccsc2)CC/C1=C\c1cccs1 | -18% | / | / | ? | / | /
CC(C)CS(=O)(=O)C1=NSC2=NC(=O)/C(=C\c3ccc(OC(=O)c4ccco4)cc3)C(=N)N21 | ? | ? | 24µM* | / | -36% | 2%
O=C(NCc1n[nH]c(=S)n1-c1ccc(Cl)c(Cl)c1)c1ccc(S(=O)(=O)N2CCOCC2)cc1 | 4% | -16% | -8% | 8.9µM* | -22% | 27%
CC(=O)OC(C(=O)NCc1ccco1)c1ccncc1 (stereo not given) | -3% | 7% | -5% | ? | -2% | 63%
CC[n+]1ccc(/C=C2\Sc3ccccc3N2CCCS(=O)(=O)[O-])c2ccccc21 | -19% | 50µM* | -23% | / | ? | ?
Cc1noc(C)c1COC(=O)Cc1ccc(Br)cc1 | -11% | / | 1% | 100% | 27% | 127%
O=C1CCN(Cc2ccccc2)CCN1[C@H](CO)c1ccccc1 | -19% | 5% | -23% | / | -16% | 49%
SMILES | VDR inh | BAZ2B inh | PLK1 PBD block | G9a inh | JMJD2A Tudor | HP1b binding inh
C=CSc1sc(Cl)c(N2CCOCC2)c1[N+](=O)[O-] | -1% | 14µM* | -15% | -106%[59 µM] | 50µM* | 50µM*
Cc1ccc(N(C)S(=O)(=O)c2ccc3c(c2)CCC(=O)N3)cc1C | / | / | / | / | -9% | /
CCOC(=O)NCCOc1ccc(Oc2ccccc2)cc1 | -8% | / | / | / | / | /
CCCCCCCCCCC1=C(C)C(=O)C(OC)=C(OC)C1=O | 40µM*! | / | / | 5µM* | / | /
COc1cc(NC(=O)COC(=O)CCCC2=NS(=O)(=O)c3ccccc3N2)cc(OC)c1 | -19% | -8% | 21µM* | / | -28% | 11%
O=C(NCc1ccncc1)Nc1ccc2c(c1)OCO2 | -3% | 11% | -14% | 45µM* | -29% | 17%
Cc1ccc(NC(=O)CSc2nc(N)c3c4c(sc3n2)CSC(C)(C)C4)cc1 | 5% | -34% | -1% | 19%[59 µM] | -9% | 16%
O=C(CCN1C(=O)/C(=C/c2ccc(F)cc2)SC1=S)NC1C=CS(=O)(=O)C1 (stereo not given) | -19% | -2% | 6% | 14% | 14% | 67%
COC(=O)Cc1c(C)c2ccc(OCc3nn[nH]n3)cc2oc1=O | 3% | -35% | 0% | ? | -11% | 12%
COc1ccc(CNC(=O)CN(c2ccccc2)S(=O)(=O)c2ccccc2[N+](=O)[O-])cc1 | 3% | -10% | -1% | / | -16% | 32%
CC1=NN(c2ccccc2)C(=O)/C1=C/c1cn(C)c2ccccc12 | 5% | 5µM* | -27% | -48% | 6.3µM* | 11µM*
CCn1nnc(NC(=O)c2cccnc2)n1 | 6% | -30% | ? | 40µM* | -5% | -18%
C1=CCN(c2nc(N3CCOCC3)nc(N3CCCc4ccccc43)n2)CC1 | / | / | 4% | / | / | /
O=C(Cc1cccs1)Nc1ccc(S(=O)(=O)Nc2ncccn2)cc1 | 28% | 56µM* | -19% | ? | 79µM* | -7%
CCN(CC)CCN(C(=O)c1ccco1)c1nc2cc(C)cc(C)c2s1 | -4% | -33% | / | -40%[59 µM] | ? | -8%
Cc1cccc(NC2=C(C#N)C(=O)NC3(CCCC3)S2)c1 | 20µM* | -18% | 7% | ? | -3% | 46%
Cc1ccc(/C=C2/C(=O)N(c3ccccc3)C(=S)N2C)o1 | 79µM* | ? | -28% | 8.9µM* | ? | ?
CCOC(=O)c1cc(C#N)c(=S)[nH]c1C | -21% | -25% | -4% | 10µM* | 40µM* | 23%
COc1ccccc1NC(=O)C1=C(C)Nc2ncnn2C1c1ccccn1 (stereo not given) | -10% | 0% | / | 12%[59 µM] | 7% | 44%
CC(=O)OCc1nc2ccccc2s1 | 0% | 4% | -5% | 73%[59 µM] | 1% | 9%
